Records with an inconclusive call do not appear. The source made the active and inactive calls. Unless noted, calls come from the whole dose curve; as a rule, active = well fitted inhibition curve with a large enough effect; inconclusive = small, poorly fitted or top-dose-only effect; inactive = flat fitted curve, though single readings scatter.

A short description of test [1]: qHTS profiling for inhibitors of Plasmodium falciparum proliferation (AID 504749).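 Note: 0% = DMSO vehicle and full inhibition = artemisinin control; nearly all actives have a fitted effect of over 60% in size.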 As to conditions: P. falciparum in erythrocytes, SYBR Green DNA, 72 h. Summed up: (§1)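 Fluorescence of SYBR Green-bound parasite DNA, read at 485/535 nm, served as the growth measure. Infected erythrocytes were cultured with compound 72 h; artemisinin (0.29 uM) and DMSO wells defined the normalization range.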
On the technique in general: In qHTS, concentration-response curves come from the screen itself.

The subject of test [2] is 3D7. Described as above. As to conditions: P. falciparum in erythrocytes, SYBR Green DNA, 72 h; series mostly up to 28.7 µM. The procedure, abridged:
as §1

Test [3] deals with 7G8. Described as above. Particulars: P. falciparum in erythrocytes, SYBR Green DNA, 72 h; series mostly up to 28.7 µM. Summed up:
as §1

Test [4] deals with AA1029. The test is described as above. Particulars: P. falciparum in erythrocytes, SYBR Green DNA, 72 h; series mostly up to 28.7 µM. Summed up:
as §1

Test [5] deals with AS120. The description is as above. As to conditions: P. falciparum in erythrocytes, SYBR Green DNA, 72 h; series mostly up to 28.7 µM. The procedure, abridged:
as §1

The test system of test [6] is ATS189. Described as above. Particulars: P. falciparum in erythrocytes, SYBR Green DNA, 72 h; series mostly up to 28.7 µM. The procedure, abridged:
as §1

In test [7] the test system is ATS95. The description is as above. Particulars: P. falciparum in erythrocytes, SYBR Green DNA, 72 h; series mostly up to 28.7 µM. The procedure, abridged:
as §1

The subject of test [8] is C2A. The test is described as above. Particulars: P. falciparum in erythrocytes, SYBR Green DNA, 72 h; series mostly up to 28.7 µM. The procedure, abridged: as §1
Test [9] relates to CP185. The test is described as above. Particulars: P. falciparum in erythrocytes, SYBR Green DNA, 72 h; series mostly up to 28.7 µM. The procedure, abridged: as §1
The test system of test [10] is CP191. The test is described as above. As to conditions: P. falciparum in erythrocytes, SYBR Green DNA, 72 h; series mostly up to 28.7 µM. The procedure, abridged:
as §1

The test system of test [11] is CP192. The test is described as above. Particulars: P. falciparum in erythrocytes, SYBR Green DNA, 72 h; series mostly up to 28.7 µM. The procedure, abridged:
as §1

Test [12] concerns CP194. The description is as above. As to conditions: P. falciparum in erythrocytes, SYBR Green DNA, 72 h; series mostly up to 28.7 µM. Summed up: as §1
Test [13] deals with CP201. The description is as above. Particulars: P. falciparum in erythrocytes, SYBR Green DNA, 72 h; series mostly up to 28.7 µM. The procedure, abridged: as §1
Test [14] can be described thus: qHTS drug screen for cell cycle checkpoint inhibitors in PARPi-resistant BRCA-mutant ovarian cancer cell lines. (AID 1963452; calls by dose curve). Particulars: PEO1/OlaR viability, CellTiter-Glo luminescence, 96 h, stronger effect = lower value. Summed up:
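PEO1, PEO4 and PEO1/OlaR ovarian cancer cells, 600 per well, exposed 96 h at 37C to a dilution series. Viability read by CellTiter-Glo luminescence, normalized to DMSO and empty wells; activity summarized as Z-AUC.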

Where [15] appears, read: at 28.7 µM (top of the series), parasite line A.
Setting [16] is: at 28.7 µM (top of the series), parasite line B.
[17] abbreviates: measured here: PEO1 parental Z-AUC.

`NC(=O)NS(=O)(=O)c1ccc(N)cc1`: the activity, negative = inhibition was -1.96% (inactive) in [1] (setting [15]) and 15.9% (inactive) in test [1] (setting [16]). The Potency result in test [2], in test [3], in test [4], in test [5], in [6] and in test [7] was “inactive” each time. Moreover, the Potency result in test [8] and in test [9] was “inactive” throughout. Also, the result in [10], in [11], in test [12] and in test [13] was inactive.
`OCCN1C[C@H](O)[C@@H](O)[C@H](O)[C@H]1CO`: the Z-AUC in [14] is 0.928 (inactive); in [14] (setting [17]) it was 0.927; in test [14] (measured here: PEO4 Z-AUC) it was 1.11.
On to `CC(=O)Nc1cccc(O)c1`, for which the activity, negative = inhibition was 7.02% (inactive) in test [1] (setting [15]) and 9.95% (inactive) in [1] (setting [16]). For the same molecule, the Potency result in [2], in test [3], in test [4], in test [5], in test [6] and in test [7] was “inactive” in each case. For the same molecule, the Potency result in test [8] and in test [9] was “inactive” each time. The call in [10], in test [11], in [12] and in test [13] was inactive.
Consider `CCCCCOC(=O)Nc1nc(=O)n([C@@H]2O[C@H](C)[C@@H](O)[C@H]2O)cc1F`, for which the results for the Z-AUC in test [14], in test [14] (setting [17]) and in test [14] (measured here: PEO4 Z-AUC) were -0.294 (inactive), -0.525 and -0.448, respectively.
For `O=C(/C=C/c1ccccc1)OCc1ccccc1`, the activity, negative = inhibition in test [1] (setting [15]) is 4.66% (inactive); in [1] (setting [16]) it was -29.4% (inactive). The Potency result in test [2], in [3], in test [4], in test [5], in test [6] and in test [7] was “inactive” throughout. The Potency entry in test [8] and in test [9] was “inactive” throughout. Moreover, the outcome in test [10], in test [11], in test [12] and in test [13] was inactive.
On to `O=C(O)CNC(=O)c1ccccc1I`, for which the activity, negative = inhibition in [1] (setting [15]) was 6.37% (inactive); in [1] (setting [16]), 11.3% (inactive). The Potency entry in [2], in test [3], in test [4], in [5], in test [6] and in test [7] was “inactive” throughout. Also, the Potency result in [8] and in [9] was “inactive” each time. For the same molecule, the outcome in test [10], in [11], in [12] and in test [13] was inactive.
In the case of `C[C@@H]1CCC[C@H](C)N1`, the activity, negative = inhibition is 13.8% (inactive) in [1] (at 12.8 µM (top of the series), parasite line A) and -5.49% (inactive) in test [1] (at 12.8 µM (top of the series), parasite line B). For the same molecule, the Potency result in test [2], in test [3], in test [4], in [5], in test [6] and in test [7] was “inactive” throughout. Also, the Potency result in test [8] and in [9] was “inactive” in each case. Also, the result in test [10], in test [11], in [12] and in test [13] was inactive.
Consider `NNc1nnc(NN)c2ccccc12`, for which the results for the activity, negative = inhibition in test [1] (setting [15]) and in [1] (setting [16]) were 11.4% (inactive) and 18.1% (inactive), respectively. In addition, the Potency result in test [2], in test [3], in test [4], in test [5], in test [6] and in test [7] was “inactive” in each case. In addition, the Potency result in test [8] and in test [9] was “inactive” throughout. In addition, the outcome in test [10], in [11] and in test [12] was inactive.
As for `COc1ccc(-c2cc(=O)c3c(O)cc(O[C@@H]4O[C@H](CO[C@@H]5O[C@@H](C)[C@H](O)[C@@H](O)[C@H]5O)[C@@H](O)[C@H](O)[C@H]4O)cc3o2)cc1O`, the Z-AUC was 1.88 (inactive) in test [14], 1.52 in test [14] (setting [17]) and 0.98 in test [14] (measured here: PEO4 Z-AUC).
`CNCc1ccccc1`: the results for the activity, negative = inhibition in [1] (setting [15]) and in [1] (setting [16]) were 11.1% (inactive) and 15.3% (inactive), respectively. Also, the Potency result in test [2], in test [3], in test [4], in test [5], in test [6] and in test [7] was “inactive” each time. The Potency result in [8] and in test [9] was “inactive” in each case. Moreover, the molecule was called inactive in test [10], in test [11], in [12] and in test [13].
As for `Nc1ncnc2c1ncn2[C@@H]1O[C@H](COP(=O)(O)O)[C@@H](O)[C@H]1O`, the activity, negative = inhibition in [1] (setting [15]) was -10.7% (inactive); in test [1] (setting [16]) it was 4.33% (inactive). Also, the Potency result in test [2], in [3], in [4], in test [5], in test [6] and in test [7] was “inactive” each time. Besides, the Potency entry in test [8] and in test [9] was “inactive” in each case. Besides, the molecule was classed as inactive in test [10], in test [11], in test [12] and in [13].
On to `CC(O)CCCCn1c(=O)c2c(ncn2C)n(C)c1=O` (stereo not given), for which the activity, negative = inhibition is 9.1% (inactive) in test [1] (setting [15]) and 4.96% (inactive) in test [1] (setting [16]). Also, the Potency result in test [2], in test [3], in [4], in test [5], in test [6] and in test [7] was “inactive” in each case. Further, the Potency entry in test [8] and in [9] was “inactive” in each case. Moreover, the molecule was classed as inactive in [10], in test [11], in test [12] and in test [13].
As to `Cc1onc(-c2ccccc2)c1-c1ccc(S(N)(=O)=O)cc1`, the results for the Z-AUC in [14], in [14] (setting [17]) and in test [14] (measured here: PEO4 Z-AUC) were -1 (inactive), -0.334 and 0.0747, respectively. In addition, the activity, negative = inhibition in test [1] (setting [15]) is -24.3% (inactive). Further, the Potency result in test [2], in [3], in test [4], in [5], in [6] and in [7] was “inactive” in each case. Also, the Potency entry in test [8] and in test [9] was “inactive” throughout. For the same molecule, the molecule was classed as inactive in test [10], in test [11], in [12] and in test [13].
Turning to `CCOC(=O)[C@H](CCc1ccccc1)N[C@@H](C)C(=O)N1CCC[C@H]1C(=O)O`, the Z-AUC in test [14] was 0.643 (inactive); in [14] (setting [17]), 0.764; in [14] (measured here: PEO4 Z-AUC) it was 0.867. Moreover, the activity, negative = inhibition in test [1] (setting [15]) is 7.69% (inactive). Besides, the Potency result in [2], in [3], in test [5], in test [6], in test [7] and in [8] was “inactive” in each case. Also, the Potency result in test [9] is “inactive”. For the same molecule, the molecule was classed as inactive in test [10], in test [11], in test [12] and in test [13].
Regarding `Cc1cc(NC(=O)C2=C(O)c3ccccc3S(=O)(=O)N2C)no1`, the activity, negative = inhibition in test [1] (setting [15]) is 12.7% (inactive); in test [1] (setting [16]), -1.12% (inactive). In addition, the Potency result in [2], in [3], in test [4], in test [5], in test [6] and in test [7] was “inactive” each time. Further, the Potency result in test [8] and in test [9] was “inactive” throughout. Further, the call in test [10], in test [11], in [12] and in test [13] was inactive.
Consider `Cc1cccc(Nc2ccccc2C(=O)O)c1C`, for which the activity, negative = inhibition in [1] (setting [15]) was -4.38% (inactive); in test [1] (setting [16]), 15.2% (inactive). Moreover, the Potency entry in test [2], in test [3], in test [4], in test [5], in test [6] and in test [7] was “inactive” each time. The Potency result in test [8] and in [9] was “inactive” throughout. Further, the outcome in test [10], in [11], in test [12] and in [13] was inactive.
On to `CC(=O)Nc1ccc(OCCOCCOc2ccc(NC(C)=O)cc2)cc1`, for which the results for the activity, negative = inhibition in [1] (setting [15]) and in test [1] (setting [16]) were 6.75% (inactive) and 13% (inactive), respectively. For the same molecule, the Potency entry in test [2], in [3], in [4], in test [5], in [6] and in [7] was “inactive” each time. Moreover, the Potency result in [8] and in test [9] was “inactive” each time. The result in [10], in test [11], in test [12] and in [13] was inactive.
With `C[N+](C)(C)CC[N+]1(C)Cc2c(Cl)c(Cl)c(Cl)c(Cl)c2C1`, the figures for the activity, negative = inhibition in [1] (setting [15]) and in test [1] (setting [16]) were 5.09% (inactive) and 9.42% (inactive), respectively. In addition, the Potency entry in test [2], in test [3], in test [4], in test [5], in test [6] and in [7] was “inactive” in each case. In addition, the Potency result in [8] and in test [9] was “inactive” in each case. Also, the molecule was classed as inactive in test [10], in test [11], in test [12] and in test [13].
Take `Cc1c(C(=O)NCCO)[n+](=O)c2ccccc2n1[O-]`: the results for the activity, negative = inhibition in test [1] (setting [15]) and in test [1] (setting [16]) were 8.49% (inactive) and -1.36% (inactive), respectively. The Potency entry in test [2], in test [3], in test [4], in [5], in [6] and in test [7] was “inactive” each time. For the same molecule, the Potency entry in test [8] and in test [9] was “inactive” in each case. For the same molecule, the call in [10], in [11], in test [12] and in [13] was inactive.

Source of the values: PubChem BioAssay (NCATS).
